# Reference: the supplement of paper PMC9262897, “Low-cost anti-mycobacterial drug discovery using engineered E. coli” (Nature Communications, 2022)
# Counter-ions that a name gives are not always drawn. ± gives the standard deviation of the averaged measurements.
# Assays:
# Assay in all cases: growth (OD600 after 10 h); higher = more growth (less inhibition)
# [1] = system: E. coli TESEC Alr+ wild-type control; conditions: compound 0.1 mM; raw OD600 reference: median of DMSO wells 0.241, cell-free background 0.041
# Method: (§1)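 TESEC Mtb Alr E. coli, or the Alr+ wild-type control, in 384-well plates with Prestwick library compounds at 0.1 mM and 1% DMSO, across arabinose induction levels of 1E3 to 1E7 nM. Growth is read as OD600 after 10 h at 37 °C in triplicate biological replicates.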
# [2] = system: E. coli TESEC Mtb Alr; conditions: compound 0.1 mM
# Method: as §1
# [3] = system: E. coli TESEC Mtb Asd; conditions: compound 0.1 mM
# Method: (§2)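 TESEC E. coli strains in which the native enzyme is deleted and replaced by arabinose-inducible Mtb Asd, DapB, CysH or TrpD, each grown in its selective medium. Strains were screened against the Prestwick library at 0.1 mM and 1% DMSO in 384-well format at low and high arabinose induction. Growth is read as OD600 after 10 h in triplicate.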
# [4] = system: E. coli TESEC Mtb DapB; conditions: compound 0.1 mM
# Method: as §2
# [5] = system: E. coli TESEC Alr+ wild-type control; conditions: compound 0.1 mM; raw OD600 reference: median of DMSO wells 0.49, cell-free background 0.052
# Method: (§3)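 TESEC Mtb Alr E. coli (ΔaraC ΔtolC ΔentC Δalr ΔdadX, arabinose-inducible Mtb Alr) or the Alr+ wild-type control strain, grown in defined M9-fructose medium without D-alanine in 96-well plates with Prestwick library compounds at 0.1 mM and 1% DMSO. Low Alr induction is 0.1 µM arabinose and high induction is 10 mM arabinose.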
# [6] = system: E. coli TESEC Mtb Alr; conditions: compound 0.1 mM; remark: listed apart in the source
# Method: as §3
# [7] = arabinose 1000 nM, raw OD600 reference: median of DMSO wells 0.294, cell-free background 0.041
# [8] = arabinose 10000 nM, raw OD600 reference: median of DMSO wells 0.264, cell-free background 0.041
# [9] = arabinose 100000 nM, raw OD600 reference: median of DMSO wells 0.201, cell-free background 0.041
# [10] = arabinose 1000000 nM, raw OD600 reference: median of DMSO wells 0.193, cell-free background 0.041
# [11] = arabinose 10000000 nM, raw OD600 reference: median of DMSO wells 0.146, cell-free background 0.041
# [12] = arabinose induction (level): High, raw OD600 reference: median of DMSO wells 0.331, cell-free background 0.041
# [13] = arabinose induction (level): Low, raw OD600 reference: median of DMSO wells 0.417, cell-free background 0.041
# [14] = arabinose induction (level): High, raw OD600 reference: median of DMSO wells […], cell-free background 0.041
# [15] = arabinose induction (level): Low, raw OD600 reference: median of DMSO wells 0.227, cell-free background 0.041
# [16] = arabinose 100 nM, raw OD600 reference: median of DMSO wells 0.413, cell-free background 0.052
# [17] = arabinose 10000000 nM, raw OD600 reference: median of DMSO wells […], cell-free background 0.052
smiles,measurement,setting,value
CN1C[C@H](CNC(=O)OCc2ccccc2)C[C@@H]2c3cccc4c3c(cn4C)C[C@H]21 [Metergoline],growth,[1],0.0409 ± 0.00056
same,growth,[2]; [7],0.0429 ± 0.0039
same,growth,[2]; [8],0.04017 ± 0.00032
same,growth,[2]; [9],0.0428 ± 0.00093
same,growth,[2]; [10],0.0401 ± 0.00017
same,growth,[2]; [11],0.0432 ± 0.0024
same,growth,[3]; [12],0.0522 ± 0.002
same,growth,[3]; [13],0.0487 ± 0.0029
same,growth,[4]; [14],0.048 ± 0.0011
same,growth,[4]; [15],0.0468 ± 0.00083
same,growth,[5],0.04927 ± 5.8e-05
same,growth,[6]; [16],0.278 ± 0.2
same,growth,[6]; [17],0.05077 ± 0.00012
CC(C)[N+](C)(CCC(C(N)=O)(c1ccccc1)c1ccccc1)C(C)C [Isopropamide iodide],growth,[1],0.211 ± 0.003
same,growth,[2]; [7],0.285 ± 0.0086
same,growth,[2]; [8],0.248 ± 0.0032
same,growth,[2]; [9],0.199 ± 0.015
same,growth,[2]; [10],0.147 ± 0.0039
same,growth,[2]; [11],0.142 ± 0.0052
same,growth,[3]; [12],0.268 ± 0.036
same,growth,[3]; [13],0.41 ± 0.036
same,growth,[4]; [14],0.211 ± 0.025
same,growth,[4]; [15],0.201 ± 0.0096
same,growth,[6]; [16],0.399 ± 0.025
same,growth,[6]; [17],0.331 ± 0.013
C=CCC1(CC(C)C)C(=O)NC(=O)NC1=O [Butalbital],growth,[1],0.2428 ± 0.002
same,growth,[2]; [7],0.282 ± 0.011
same,growth,[2]; [8],0.276 ± 0.0052
same,growth,[2]; [9],0.198 ± 0.012
same,growth,[2]; [10],0.211 ± 0.0091
same,growth,[2]; [11],0.149 ± 0.0019
same,growth,[3]; [12],0.407 ± 0.1
same,growth,[3]; [13],0.3 ± 0.074
same,growth,[4]; [14],0.218 ± 0.021
same,growth,[4]; [15],0.24 ± 0.015
same,growth,[6]; [16],0.395 ± 0.0067
same,growth,[6]; [17],0.37 ± 0.0073
CCC1(c2cccc(O)c2)CCCCN(C)C1 (centres undefined) [Meptazinol hydrochloride],growth,[1],0.2565 ± 0.0013
same,growth,[2]; [7],0.3214 ± 0.0014
same,growth,[2]; [8],0.3 ± 0.0084
same,growth,[2]; [9],0.192 ± 0.015
same,growth,[2]; [10],0.203 ± 0.018
same,growth,[2]; [11],0.139 ± 0.0077
same,growth,[3]; [12],0.176 ± 0.04
same,growth,[3]; [13],0.41 ± 0.095
same,growth,[4]; [14],0.215 ± 0.026
same,growth,[4]; [15],0.217 ± 0.024
same,growth,[6]; [16],0.411 ± 0.014
same,growth,[6]; [17],0.323 ± 0.023
"NCC(O)c1ccc(O)cc1 (racemic) [(+,-)-Octopamine hydrochloride]",growth,[1],0.258 ± 0.0024
same,growth,[2]; [7],0.325 ± 0.02
same,growth,[2]; [8],0.268 ± 0.011
same,growth,[2]; [9],0.194 ± 0.012
same,growth,[2]; [10],0.179 ± 0.0096
same,growth,[2]; [11],0.162 ± 0.0021
same,growth,[3]; [12],0.483 ± 0.015
same,growth,[3]; [13],0.45 ± 0.018
same,growth,[4]; [14],0.203 ± 0.0088
same,growth,[4]; [15],0.271 ± 0.022
same,growth,[5],0.584 ± 0.08
same,growth,[6]; [16],0.408 ± 0.015
same,growth,[6]; [17],0.337 ± 0.014
CN[C@@H]1C[C@@H](c2ccc(Cl)c(Cl)c2)c2ccccc21 [Indatraline hydrochloride],growth,[1],0.0397 ± 0.00076
same,growth,[2]; [7],0.0417 ± 0.00046
same,growth,[2]; [8],0.0413 ± 0.00055
same,growth,[2]; [9],0.0425 ± 0.0013
same,growth,[2]; [10],0.03897 ± 0.00015
same,growth,[2]; [11],0.0445 ± 0.002
same,growth,[3]; [12],0.0513 ± 0.0011
same,growth,[3]; [13],0.0522 ± 0.0001
same,growth,[4]; [14],0.052 ± 0.0016
same,growth,[4]; [15],0.05117 ± 0.00042
same,growth,[6]; [16],0.24 ± 0.15
same,growth,[6]; [17],0.0505 ± 0.00096
O=c1c2ccccc2[se]n1-c1ccccc1 [Ebselen],growth,[1],0.067 ± 0.0015
same,growth,[2]; [7],0.295 ± 0.02
same,growth,[2]; [8],0.261 ± 0.0064
same,growth,[2]; [9],0.236 ± 0.027
same,growth,[2]; [10],0.224 ± 0.017
same,growth,[2]; [11],0.164 ± 0.0046
same,growth,[3]; [12],0.0698 ± 0.0046
same,growth,[3]; [13],0.061 ± 0.008
same,growth,[4]; [14],0.22 ± 0.027
same,growth,[4]; [15],0.249 ± 0.014
same,growth,[6]; [16],0.355 ± 0.009
same,growth,[6]; [17],0.346 ± 0.0078
CC(=O)O[C@H]1CC[C@@]2(C)C(=CC[C@@H]3[C@@H]2CC[C@]2(C)C(=O)CC[C@@H]32)C1 [Dehydroisoandosterone 3-acetate],growth,[1],0.198 ± 0.065
same,growth,[2]; [7],0.239 ± 0.019
same,growth,[2]; [8],0.253 ± 0.01
same,growth,[2]; [9],0.144 ± 0.0063
same,growth,[2]; [10],0.106 ± 0.015
same,growth,[2]; [11],0.134 ± 0.0039
same,growth,[3]; [12],0.315 ± 0.044
same,growth,[3]; [13],0.391 ± 0.0042
same,growth,[4]; [14],0.181 ± 0.005
same,growth,[4]; [15],0.225 ± 0.017
same,growth,[5],0.253 ± 0.0042
same,growth,[6]; [16],0.376 ± 0.012
same,growth,[6]; [17],0.0699 ± 0.0044
